# Results reported in ChEMBL document CHEMBL4513158, “CO-ADD screening of RKDF (India) compounds”.
# Results with a measured potency or affinity are listed apart.
# Tests used:
# Klebsiella pneumoniae = details: Concentration 32 ug.mL-1; ASSAY_TEST Inhibition of Bacterial Growth; detection method Absorption (OD600); MEDIA CAMHB; plate type 384well; NBS; CORNING #3640; time 18 hr
# Candida albicans = details: 32 ug/mL
# Cryptococcus neoformans = details: Concentration 32 ug.mL-1; ASSAY_TEST Inhibition of Fungal Growth; detection method Resazurin; Absorption (OD600-OD570); plate type 384well; NBS; CORNING #3640
Structure (SMILES),Inhibition (Klebsiella pneumoniae) [%],Inhibition (Candida albicans) [%],Inhibition (Cryptococcus neoformans) [%]
C=C[C@H]1[C@H](O[C@@H]2O[C@H](CO)[C@@H](O)[C@H](O)[C@H]2O)OC=C2C(=O)OCC[C@]21O [SWERTIAMARIN],13.48,14.2,102.17
CN(C)C(=N)NC(=N)N.Cl [METFORMIN HYDROCHLORIDE],14.76,99,90.72
